According to PubChem BioAssay (Tox21):
Records with an inconclusive call do not appear. Active and inactive are the calls of the source. Unless noted, calls follow the shape of the dose curve; as a rule, active = well fitted curve in the direction sought with a large enough effect in the repeat runs; inconclusive = weak or mixed curves; inactive = no such curve, though single readings can be large; an effect the other way counts as inactive or inconclusive.

Columns and labels:
[1] = qHTS assay to identify small molecule agonists of the hypoxia (HIF-1) signaling pathway (AID 1224846; active = well fitted activation curve with a large enough effect in the signal ratio in the repeat runs, not every such curve was filed as active; the % refers to the signal ratio; also: potency is read from the fitted curve at half-maximal effect)
In short: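 HRE-bla ME-180 cells (beta-lactamase reporter under hypoxia response element) were plated at 2,000 cells/well in medium with 0.5% dialyzed FBS, rested 5 hrs, then given compounds in DMSO for 17 hrs at 37C, 5% CO2. Reporter induction was read with CCF4-AM FRET substrate.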

[2] = qHTS assay to identify small molecule agonists of H2AX - cell viability counter screen (AID 1224847; calls by dose curve;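 also: wild-type CHO-K1 cells; top concentration of the series differs between compounds; nearly all actives have a fitted effect of over 30% in size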)
In short: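 After overnight plating of 1000 CHO-K1 cells per well, a 15-concentration compound series was applied for 3 hr at 37C. Luminescence from CellTiter-Glo, read following 30 min at room temperature, reflected cell viability.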

[3] = qHTS RealTime-Glo MT Cell Viability Assay in HEK293 cells - 32 hour (AID 1224868); also: nearly all actives have a fitted effect of over 50% in size; also: potency is read from the fitted curve at half-maximal effect; as to activity change, negative = cytotoxic: top concentration of the series differs between compounds
In short: (§1)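 Luminescence generated by NanoLuc from substrate produced by living HEK293 cells served as the viability signal. Each value reflects the reading at its stated time point during continuous 40 h compound exposure at 37 C.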

[4] = A CellTox Green Cytotoxicity Assay to monitor cytotoxicity in HEK293 cells - 0 hour (AID 1224869); also: nearly all actives have a fitted effect of over 50% in size
In short: (§2)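 HEK293 cells premixed with CellTox Green dye were seeded at 600 cells/well and left 5 h at 37 C/5% CO2 before pin transfer of 23 nL compound in DMSO. Fluorescence from dye bound to dead-cell DNA was read during 40 h treatment.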

[5] = qHTS RealTime-Glo MT Cell Viability Assay in HepG2 cells - 40 hour (AID 1224870); also: nearly all actives have a fitted effect of over 50% in size; also: potency is read from the fitted curve at half-maximal effect
In short: (§3)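 HepG2 cells mixed with RealTime-Glo MT reagents (NanoLuc plus cell-permeant prosubstrate) were seeded at 600 cells/well, incubated 5 h at 37 C/5% CO2, then pinned with compounds in DMSO; nonlytic luminescence tracked viability during 40 h treatment.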

[6] = A CellTox Green Cytotoxicity Assay to monitor cytotoxicity in HEK293 cells - 40 hour (AID 1224871); also: nearly all actives have a fitted effect of over 45% in size
In short: as §2

[7] = qHTS RealTime-Glo MT Cell Viability Assay in HEK293 cells - 16 hour (AID 1224872); also: nearly all actives have a fitted effect of over 50% in size; also: potency is read from the fitted curve at half-maximal effect; as to activity change, negative = cytotoxicity: top concentration of the series differs between compounds
In short: as §1

[8] = qHTS RealTime-Glo MT Cell Viability Assay in HepG2 cells - 8 hour (AID 1224873); also: nearly all actives have a fitted effect of over 55% in size
In short: as §3

[9] = qHTS RealTime-Glo MT Cell Viability Assay in HEK293 cells - 40 hour (AID 1224874); settings: RealTime-Glo luminescence; max response: hits give low values; also: nearly all actives have a fitted effect of over 50% in size; also: potency is read from the fitted curve at half-maximal effect
In short: (§4)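 HEK293 cells mixed with RealTime-Glo reagents (NanoLuc plus cell-permeant prosubstrate) at 600 cells/well, preincubated 5 h at 37 C/5% CO2, then given 23 nL compound in DMSO. Nonlytic luminescence from viable cells was read at 0, 8, 16, 24, 32 and 40 h.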

[10] = A CellTox Green Cytotoxicity Assay to monitor cytotoxicity in HEK293 cells - 24 hour (AID 1224875); also: nearly all actives have a fitted effect of over 45% in size
In short: as §2

[11] = A CellTox Green Cytotoxicity Assay to monitor cytotoxicity in HepG2 cells - 16 hour (AID 1224876); also: nearly all actives have a fitted effect of over 45% in size; also: potency is read from the fitted curve at half-maximal effect
In short: (§5)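 HepG2 cells were seeded together with the CellTox Green dye at 600 cells/well, left 5 h at 37 C/5% CO2, then given compounds in DMSO. Fluorescence from dye bound to dead-cell DNA was read repeatedly over 40 h of treatment at 37 C.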

[12] = qHTS RealTime-Glo MT Cell Viability Assay in HepG2 cells - 32 hour (AID 1224877); also: nearly all actives have a fitted effect of over 55% in size; also: potency is read from the fitted curve at half-maximal effect
In short: (§6)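 Tox21 10K library screened in qHTS format on HepG2 cells carrying RealTime-Glo reagents. Compounds were added after a 5 h preincubation, and the luminescent signal from continuous culture was measured repeatedly during 40 h treatment.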

[13] = A CellTox Green Cytotoxicity Assay to monitor cytotoxicity in HepG2 cells - 24 hour (AID 1224878); also: nearly all actives have a fitted effect of over 45% in size; also: potency is read from the fitted curve at half-maximal effect
In short: as §5

[14] = A CellTox Green Cytotoxicity Assay to monitor cytotoxicity in HepG2 cells - 40 hour (AID 1224879); also: nearly all actives have a fitted effect of over 40% in size; also: potency is read from the fitted curve at half-maximal effect
In short: as §5

[15] = qHTS RealTime-Glo MT Cell Viability Assay in HEK293 cells - 0 hour (AID 1224880)
In short: as §4

[16] = A CellTox Green Cytotoxicity Assay to monitor cytotoxicity in HEK293 cells - 32 hour (AID 1224881); also: nearly all actives have a fitted effect of over 40% in size
In short: as §2

[17] = qHTS assay to identify small molecule agonists of the estrogen related receptor (ERR) signaling pathway from Tox21 library (AID 1224849; calls by dose curve; also: nearly all actives have a fitted effect of over 15% in size); settings: ERR reporter cell line, ONE-Glo luciferase, 18 h; at 92.4 µM (top of the series) unless noted
In short: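 ERR reporter cell line (NTP) seeded, rested 6 h at 37 C/5% CO2, then pinned with Tox21 compounds in DMSO. After 18 h at 37 C, ONE-Glo luciferase luminescence was read following 30 min at room temperature.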

[18] = qHTS RealTime-Glo MT Cell Viability Assay in HepG2 cells - 24 hour (AID 1224867); also: nearly all actives have a fitted effect of over 50% in size
In short: as §6

[19] = qHTS assay to identify small molecule antagonists of the estrogen related receptor (ERR) signaling pathway from Tox21 library (AID 1224848); also: nearly all actives have a fitted effect of over 50% in size; also: potency is read from the fitted curve at half-maximal effect
In short: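 Screening used an ERR reporter line supplied by NTP, exposed for 18 h at 37 C to library compounds delivered in DMSO. Signal was luciferase luminescence developed with ONE-Glo at room temperature for 30 min.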
% is scaled to controls: 0 for no effect and ±100 for the full control effect.

O=C(CS)Nc1ccccc1
inactive: Potency [1] | Potency [2] | Potency [3] | Potency [4] | Potency [5] | Potency [6] | Potency [7] | Potency [8] | max response [9] -18% | Potency [10] | Potency [11] | Potency [12] | Potency [13] | Potency [14] | Potency [15] | Potency [16]

CCCCNc1ccc(C(=O)OCCOCCOCCOCCOCCOCCOCCOCCOCCOC)cc1
inactive: Potency [2] | activity change, positive = activation [17] -27.3% [at 42.5 µM] | Potency [18] | Potency [4] | Potency [5] | Potency [6] | Potency [8] | Potency [10] | Potency [11] | Potency [12] | Potency [13] | Potency [14] | Potency [15] | Potency [16]

Nc1c(CC(=O)O)cccc1C(=O)c1ccc(Br)cc1
inactive: Potency [1] | Potency [2] | Potency [3] | Potency [4] | Potency [5] | Potency [6] | Potency [7] | Potency [8] | max response [9] 13% | Potency [10] | Potency [11] | Potency [12] | Potency [13] | Potency [14] | Potency [15] | Potency [16]

O=S(c1cc(Cl)cc(Cl)c1O)c1cc(Cl)cc(Cl)c1O
inactive: Potency [19] | activity change, positive = activation [17] -6.01% [at 42.5 µM] | Potency [18] | Potency [3] | Potency [4] | Potency [5] | Potency [6] | Potency [7] | Potency [8] | max response [9] -7.88% | Potency [10] | Potency [11] | Potency [12] | Potency [13] | Potency [14] | Potency [15] | Potency [16]

Cn1c(=O)cc(Oc2ccc(F)cc2F)c2cnc(NCC(C)(C)O)nc21
inactive: Potency [1] | activity change, positive = activation [17] -55.2% | Potency [18] | Potency [4] | Potency [5] | Potency [6] | Potency [8] | Potency [10] | Potency [11] | Potency [12] | Potency [13] | Potency [14] | Potency [15] | Potency [16]
active: Potency [19] 30.6 µM

COc1ccc(C(=O)c2ccc(OC)cc2O)c(O)c1
active: activity change, positive = activation [17] -2.18% | Potency [3] 27.7 µM | Potency [9] 24.7 µM | Potency [14] 15.6 µM
inactive: Potency [1] | Potency [19] | Potency [18] | Potency [4] | Potency [5] | Potency [8] | Potency [11] | Potency [12] | Potency [13] | Potency [15]

COc1cccc(N(C)C(=S)Oc2ccc3c(c2)CCCC3)n1
inactive: Potency [2] | Potency [18] | Potency [3] | Potency [4] | Potency [5] | Potency [6] | Potency [7] | Potency [8] | max response [9] -20.4% | Potency [11] | Potency [12] | Potency [13] | Potency [14] | Potency [15] | Potency [16]

CCCCCCc1ccc(-c2ccc(C#N)cc2)cc1
inactive: Potency [19] | activity change, positive = activation [17] 1.68% | Potency [18] | Potency [3] | Potency [4] | Potency [5] | Potency [6] | Potency [7] | Potency [8] | max response [9] -15.1% | Potency [10] | Potency [11] | Potency [12] | Potency [13] | Potency [14] | Potency [15] | Potency [16]

c1ccc(C(O[C@H]2CCCN(CCc3ccc4c(c3)OCO4)C2)c2ccccc2)cc1
inactive: Potency [1] | Potency [18] | Potency [4] | Potency [5] | Potency [6] | Potency [8] | max response [9] -24.8% | Potency [10] | Potency [12] | Potency [15] | Potency [16]

Cc1oc2c(NC(=O)c3c(Cl)cccc3Cl)cccc2c1C(C)(C)O
inactive: activity change, positive = activation [17] -55.8% | Potency [18] | Potency [4] | Potency [6] | Potency [10] | Potency [11] | Potency [13] | Potency [15] | Potency [16]
active: Potency [1] 17.4 µM | Potency [19] 30.6 µM

CNCCCCOc1ccccc1Cc1ccccc1
inactive: Potency [1] | Potency [4] | Potency [8] | Potency [15]
active: Potency [3] 23.9 µM | Potency [9] 23.9 µM | Potency [11] 23.9 µM | Potency [13] 23.9 µM | Potency [14] 23.9 µM

CC(=O)NO
inactive: Potency [1] | Potency [2] | Potency [3] | Potency [4] | Potency [5] | Potency [6] | Potency [7] | Potency [8] | max response [9] 2.23% | Potency [10] | Potency [11] | Potency [12] | Potency [13] | Potency [14] | Potency [15] | Potency [16]

Clc1ccc2c(c1)CCc1cccnc1C2=C1CCNCC1
inactive: Potency [1] | Potency [2] | Potency [4] | Potency [7] | Potency [8] | Potency [10]
active: Potency [5] 23.9 µM | Potency [12] 26.8 µM | Potency [13] 23.9 µM | Potency [14] 23.9 µM

Cc1cccc(C)c1OCC(=O)N[C@@H](Cc1ccccc1)[C@@H](O)C[C@H](Cc1ccccc1)NC(=O)[C@H](C(C)C)N1CCCNC1=O
active: Potency [19] 23.7 µM | Potency [3] 23.9 µM | Potency [7] 23.9 µM | Potency [9] 23.9 µM
inactive: Potency [1] | activity change, positive = activation [17] -59.8% [at 42.5 µM] | Potency [18] | Potency [4] | Potency [5] | Potency [8] | Potency [11] | Potency [12] | Potency [13] | Potency [14] | Potency [15]

Cc1cc(N)c2cc(NC(=O)Nc3ccc4nc(C)cc(N)c4c3)ccc2n1
inactive: Potency [18] | Potency [3] | Potency [4] | Potency [5] | Potency [6] | Potency [7] | Potency [8] | max response [9] -16.5% | Potency [11] | Potency [12] | Potency [13] | Potency [14] | Potency [15] | Potency [16]

Brc1c2ccccc2c(Br)c2ccccc12
inactive: activity change, negative = cytotoxicity [2] 5.06% [at 14 µM] | activity, negative = inhibition [19] 4.96% [at 8.39 µM] | activity change, positive = activation [17] 2.61% [at 8.39 µM] | activity change, negative = cytotoxicity [18] 2.73% [at 6.97 µM] | activity change, negative = cytotoxic [3] 4.29% [at 6.97 µM] | cytotoxicity [4] 0.676% [at 6.97 µM] | activity change, negative = cytotoxic [5] 1.43% [at 6.97 µM] | cytotoxicity increase [6] -0.912% [at 6.97 µM] | activity change, negative = cytotoxicity [7] 0.583% [at 6.97 µM] | viability change, negative = cytotoxic [8] 0.903% [at 6.97 µM] | max response [9] 1.72% | activity change [10] -0.621% [at 6.97 µM, hits give high values] | cytotoxicity increase [11] 2.77% [at 6.97 µM] | activity change, negative = cytotoxic [12] 0.723% [at 6.97 µM] | cytotoxicity [13] 2.45% [at 6.97 µM] | cytotoxicity increase [14] -0.88% [at 6.97 µM] | activity change, negative = cytotoxicity [15] 0.766% [at 6.97 µM] | cytotoxicity increase [16] -2.57% [at 6.97 µM]
